Data taken from PubChem BioAssay AID652154 (Broad Institute, 2013).
“And” between values parts separate entries of the source, which are not always exact repeats. Equal values may be shown once. The whole screen tested about 360,000 compounds, of which about 4,200 (1.2%) were called active.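 How the source made its calls: active means mean replicate inhibition at least 60% with every replicate also reaching 60%; inconclusive means only one of the two criteria is met; inactive means mean below 60% and not all replicates reaching 60%.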 The list comes from a sample in which actives are over-represented; it also holds similar structures and randomly drawn compounds.

Experiment: PAX8 transcriptional activity inhibition in RMG-I – RMG-I cells, luciferase, single concentration, primary screen (AID 652154);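 further: luciferase light reporting Pax8 driven TPO promoter activity; plate controls were median of neutral control wells for no effect and mitoxantrone controls for full effect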
Details: RMG-I TPO-luciferase reporter, SteadyGlo, 24 h; at 12.6 µM; active compounds read high

Row | Structure (SMILES) | inhibition
1 | O=C(Cc1cccnc1)N1CCCCN2[C@@H](CO)[C@H](c3ccc(C#CC4CCCC4)cc3)[C@@H]2C1 | -34.4% (inactive)
2 | C/C=C/c1ccc([C@H]2[C@H](CO)N3CCCCN(C(=O)Cc4ccncc4)C[C@@H]23)cc1 | 11.3% (inactive)
3 | CN(C)CC1Oc2ccccc2OC1(O)c1ccccc1 (stereo not given) | 78.4% (active)
4 | COC(=O)C1=C(c2ccc(OCc3ccccc3)cc2)C[C@@H]2CC[C@H]1N2C(=O)NCc1cccc(F)c1 | 5.35% (inactive)
5 | COC(=O)C[C@@H]1CC[C@@H]2NC[C@@H](O)COC[C@H]2O1 | 2.66% (inactive)
6 | COc1cc(OC)cc(C(=O)NCCN2CCC3(CC2)C(=O)NCN3c2ccccc2)c1 | -21.4% (inactive)
7 | O=C(Cc1ccccn1)N1CCCCN2[C@@H](CO)[C@@H](c3ccc(C#Cc4ccccc4)cc3)[C@@H]2C1 | 9.59% (inactive)
8 | COC(=O)C1=C(c2ccc(F)cc2OCc2ccccc2)C[C@@H]2CC[C@H]1N2C(=O)NCc1ccc(OC)c(OC)c1 | 21.7% (inactive)
9 | O=C(Cc1ccncc1)N1CCCCN2[C@@H](CO)[C@H](c3ccc(C#CC4(O)CCCC4)cc3)[C@@H]2C1 | -6.83% (inactive)
10 | O=C(O)[C@H]1[C@H](CO)[C@H]2Cn3c(ccc(-c4ccccc4)c3=O)[C@@H]1N2S(=O)(=O)c1ccccc1F | -5.43% (inactive)
11 | CCOC(=O)[C@]12Cc3ccccc3[C@H]1N(C1CCCCC1)C(=O)c1cc(OC)ccc12 | 49.5% (inactive)
12 | COc1ccc(C#Cc2ccc([C@H]3[C@H](CO)N4CCCCN(C(=O)Cc5ccccc5)C[C@@H]34)cc2)cc1 | -13.5% (inactive)
13 | COC(=O)[C@@H]1[C@@H](CO)[C@@H]2Cn3c(ccc(-c4ccc(F)cc4)c3=O)[C@H]1N2C(C)=O | -4.95% (inactive)
14 | COC(=O)C1=C(c2ccc(F)cc2OCc2ccccc2)C[C@@H]2CC[C@H]1N2C(=O)NCc1ccc(C(C)(C)C)cc1 | 79% (active)
15 | COC(=O)[C@H]1[C@H](CO)[C@H]2Cn3c(ccc(-c4cccc(F)c4)c3=O)[C@@H]1N2Cc1ccccc1 | 7.46% (inactive)
16 | O=c1[nH]c2ccccc2n1C1CCN(C(c2ccccc2)c2nnnn2Cc2ccccc2)CC1 (stereo not given) | 82.1% (active)
17 | CSCCC(c1nnnn1C(C)(C)C)N1CCC(n2c(=O)[nH]c3ccccc32)CC1 (stereo not given) | 32.9% (inactive)
18 | CCC(C)(O)C(=O)OC1C(=O)OC2CC3C(C)=CC(=O)C(O)C3(C)C3C4(O)OCC23C1C(C)C4O (stereo not given) | 96.4% (active)
19 | O=C(Cc1ccncc1)N1CCCCN2[C@@H](CO)[C@H](c3ccc(-c4ccncc4)cc3)[C@@H]2C1 | 6.85% (inactive)
20 | Brc1ccc2c(c1)CNCc1cnnn1-2 | -19.7% (inactive)
21 | COc1cccc(-c2ccc([C@H]3[C@H]4CN(C(=O)Cc5ccncc5)CCCCN4[C@H]3CO)cc2)c1 | 47.9% (inactive)
22 | COC(=O)C1=C(c2ccccc2OCc2ccccc2)C[C@@H]2CC[C@H]1N2C(=O)NCc1ccc(OC)cc1 | 15% (inactive)
23 | C/C=C/c1ccc(C2[C@@H]3CN(S(C)(=O)=O)C[C@H]2N3)cc1 (stereo not given in full) | 9.75% (inactive)
24 | O=C(Cc1ccccn1)N1CCCCN2[C@H](C1)[C@H](c1ccc(-c3ccccc3F)cc1)[C@@H]2CO | 19.2% (inactive)
25 | O=S(=O)(c1ccccc1)N1CCC2CCNC2C1 (stereo not given) | -15.4% (inactive)

Row | Structure (SMILES) | inhibition
26 | CC(=CCOc1ccc2ccc(=O)oc2c1)C1=CC(=O)C(C)(C)O1 | 108% (active)
27 | O=C(O)[C@@H]1[C@@H](CO)[C@@H]2Cn3c(ccc(-c4ccccc4F)c3=O)[C@H]1N2C(=O)c1cccnc1 | -13.1% (inactive)
28 | CCOC(=O)[C@@H]1[C@@H]2NC(=O)N[C@@]1(C)Oc1ccccc12 | 8.82% (inactive) and -6.19% (inactive)
29 | COC(=O)C1=C(c2ccc(F)cc2OCc2ccccc2)C[C@@H]2CC[C@H]1N2C(=O)NCc1ccc(Cl)cc1 | 24.6% (inactive)
30 | COc1ccc(-n2nnnc2C(c2cccc3ccccc23)N2CCC(n3c(=O)[nH]c4ccccc43)CC2)cc1 (stereo not given) | 63.7% (active)
31 | OC[C@@H]1[C@H]2c3ccccc3NC[C@H]2N1Cc1cccnc1 | 2.56% (inactive)
32 | O=C(Cc1ccccc1)N1CCCCN2[C@H](C1)[C@H](c1ccc(C#CC3(O)CCCC3)cc1)[C@@H]2CO | 12.4% (inactive)
33 | COc1cccc(-c2ccc3n(c2=O)C[C@H]2[C@H](CO)[C@@H](C(=O)O)[C@@H]3N2C(=O)c2cnccn2)c1 | -1.69% (inactive)
34 | Cc1cc(N2CCNC[C@@H]2C)ccc1N1CC[C@H](O)C1 | 1.43% (inactive)
35 | COc1cccc(-c2ccc3n(c2=O)C[C@@H]2[C@@H](CO)[C@H](C(=O)O)[C@H]3N2C(=O)c2cnccn2)c1 | 1.83% (inactive)
36 | O=C(Cc1ccncc1)N1CCCCN2[C@H](CO)[C@@H](c3ccc(C#CC4(O)CCCC4)cc3)[C@H]2C1 | -4.86% (inactive)
37 | COc1cccc(C(c2nnnn2-c2ccc3c(c2)OCCO3)N2CCC3(CC2)C(=O)NCN3c2ccccc2)c1OC (stereo not given) | -8.19% (inactive)
38 | O=c1[nH]c2ccccc2n1C1CCN(C(c2ccnc3ccccc23)c2nnnn2Cc2ccccc2)CC1 (stereo not given) | -10.5% (inactive)
39 | COC(=O)C1=C(c2ccc(F)cc2OCc2ccccc2)C[C@@H]2CC[C@H]1N2C(=O)NCc1ccc2[nH]ccc2c1 | 89% (active)
40 | CCOC(=O)[C@]12Cc3cc(OC)ccc3[C@H]1N(C(C)C)C(=O)c1ccccc12 | -13.7% (inactive)
41 | O=C1NCN(c2ccccc2)C12CCN(C(c1cccs1)c1nnnn1C1CCCCC1)CC2 (stereo not given) | -2.94% (inactive)
42 | O=C(Cc1ccccc1)N1CCCCN2[C@H](CO)[C@H](c3ccc(C#Cc4ccccc4)cc3)[C@H]2C1 | 0.0955% (inactive)
43 | N#Cc1cccc(-c2ccc([C@H]3[C@@H](CO)N4CCCCN(C(=O)Cc5cccnc5)C[C@@H]34)cc2)c1 | -12% (inactive)
44 | CS(=O)(=O)N1CCC2CCNC2C1 (stereo not given) | -27.9% (inactive)
45 | CCOc1ccc(-c2cc(C)[n+](CCN(CC)CC)c(-c3ccc(OCC)cc3)c2)cc1 | 87.4% (active)
46 | COC(=O)C[C@H]1CC[C@H]2NC[C@@H](O)COC[C@@H]2O1 | 2.02% (inactive) and -13.9% (inactive)
47 | C/C=C/c1ccc(C2[C@@H]3CN(Cc4cncnc4)C[C@H]2N3)cc1 (stereo not given in full) | -5.53% (inactive)
48 | CC1=CC(=Cc2sc3ccccc3[n+]2C)C=C(C)O1 | 74.9% (active)
49 | COC(=O)[C@@H]1[C@@H](CO)[C@@H]2Cn3c(ccc(-c4cccc(C(=O)N(C)C)c4)c3=O)[C@H]1N2C(=O)NC(C)C | -0.877% (inactive)
50 | CCCCCCCCCCCCn1ccc(=N)cc1 | 101% (active)
